Source: PubChem BioAssay (NCI)
This is part of a sample that, as a whole, favours compounds with a hit. Of some 79,000 tested, about 15% had one in any assay. Calls of active or inactive are those of the source. Rule as the data show it: active = growth inhibition above about 70%; inactive = the rest. Where a SMILES comes first, the peptide text is derived from it. [ ]: non-standard residue; d: D form. The star is where a group is joined. ξ: configuration not given here. Cbz = O=C(OCc1ccccc1)*; Boc = CC(C)(C)OC(=O)*; ξK = NCCCCC(N)C(=O)O; OtBu = CC(C)(C)O*

How the values were obtained:
[1] = NCI Yeast Anticancer Drug Screen. Data for the rad50 strain (AID 155);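 also: 0% = growth of vehicle-only cultures of the same strain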; conditions: S. cerevisiae rad50 strain growth inhibition; at 50.0 µM; hits give high values
How it was run: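 Cells are treated with compound, grown, and their growth is then scored against vehicle-only cultures of the same repair-deficient yeast strain.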

[2] = NCI Yeast Anticancer Drug Screen. Data for the mec2-1 strain (AID 157); conditions: S. cerevisiae mec2-1 strain, at 50.0 µM, hits give high values
How it was run: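 mec2-1 yeast strain, carrying an alteration in DNA damage repair or cell cycle control, was exposed to compounds; growth inhibition was measured relative to vehicle-treated controls.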

[3] = NCI Yeast Anticancer Drug Screen. Data for the sgs1 mgt1 strain (AID 161);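 also: 0% = growth of cultures given vehicle only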; conditions: S. cerevisiae sgs1 mgt1 strain, at 50.0 µM, hits give high values
How it was run: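 Yeast cells carrying a defined DNA-repair defect were exposed to test compounds. Growth inhibition was measured relative to vehicle-treated controls.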

[4] = NCI Yeast Anticancer Drug Screen. Data for the cln2 rad14 strain (AID 165);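 also: 0% = growth equal to vehicle treated cultures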; conditions: S. cerevisiae cln2 rad14 strain, at 50.0 µM, hits give high values
How it was run: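 Yeast carrying cln2 and rad14 alterations (cell cycle control and DNA damage repair) were exposed to compounds. Growth inhibition was measured against vehicle-treated controls.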

[5] = NCI Yeast Anticancer Drug Screen. Data for the bub3 strain (AID 167); conditions: S. cerevisiae bub3 mutant strain, at 50.0 µM, hits give high values
How it was run: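 Part of a panel of yeast mutants defective in DNA damage repair or cell cycle regulation. Each strain is grown with compound, and inhibition is calculated relative to solvent-treated cultures.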

[6] = NCI Yeast Anticancer Drug Screen. Data for the mlh1 rad18 strain (AID 175); conditions: S. cerevisiae mlh1 rad18 strain growth inhibition; at 50.0 µM; hits give high values
How it was run: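 Growth inhibition of the yeast strain was measured after compound exposure and expressed relative to vehicle-treated controls. The strain carries defined defects in DNA damage repair.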

Measured: growth inhibition

CC(C)(C)OC(=O)CC(NC(=O)OC(C)(C)C)C(=O)NC(Cc1ccccc1)C(N)=O (stereo not drawn) (Boc-Asp(OtBu)-Phe-NH2; configuration not given here)
inactive: [1] -23.1% | [2] 6.85% | [3] -3.85% | [4] 35.5% | [5] 13.5% | [6] -11.3%

CC(C)C1OCC=CCO1
inactive: [1] 7.65% | [2] -6.7% | [3] -13.2% | [4] -9.85% | [5] 13.7% | [6] -3%

NCCCCC(NC(=O)OCc1ccccc1)C(=O)NCC(N)=O (stereo not drawn) (Cbz-[ξK]-Gly-NH2)
inactive: [1] 10.1% | [2] 8.5% | [3] 5% | [4] 4.05% | [5] 16.1% | [6] -30.2%

O=C(/C(=C/c1ccccc1)N1CCOCC1)c1cccc2ccccc12
inactive: [1] 18.9% | [2] -2.15% | [3] 17.1% | [4] 14.7% | [5] 21.4% | [6] 19.9%

O=C1C=CC(=O)c2c1c1c(c3c2C2c4ccccc4C3c3ccccc32)C2c3ccccc3C1c1ccccc12
inactive: [1] -13.5% | [2] -16.1% | [3] 19.9% | [4] -8.25% | [5] -5.75% | [6] 12.7%

Oc1ccccc1C1SC(c2ccccc2O)SC(c2ccccc2O)S1 (stereo not drawn)
active: [1] 96.9% | [2] 96% | [3] 95.7% | [4] 93.1% | [5] 97% | [6] 95.8%

O=C1CN(c2ccc(Cl)cc2)C(=O)CN1CCN1CC(=O)N(c2ccc(Cl)cc2)CC1=O
inactive: [1] -43.5% | [2] -10.3% | [3] -3.25% | [4] 10.6% | [5] -39.6% | [6] -23.6%

CCOC(=O)c1c(NC(=O)CCl)ssc1=S
inactive: [1] 15.2% | [2] 28.4% | [3] 42.5% | [4] 22.8% | [5] 4.7% | [6] 43.6%

OC1C/C=C/CCCCC1 (stereo not drawn)
inactive: [1] -11% | [2] -5.75% | [3] -3.55% | [4] 1.95% | [5] 3.3% | [6] -4.4%

COc1ccc(C=Nc2ccc3c(c2)OCO3)cc1Br
inactive: [1] 16.9% | [2] 16.9% | [3] 11.7% | [4] 14.6% | [5] 9.4% | [6] 19.2%

Nc1nc(N)nc(-c2ccccc2-c2nc(N)nc(N)n2)n1
inactive: [1] -5.65% | [2] -2.85% | [3] 3.45% | [4] -18% | [5] 14.2% | [6] 6.65%

Cc1nn2c(c1C#N)NNc1c-2sc(=N)nnc1=O
inactive: [1] -1.6% | [2] 0.5% | [3] 13.5% | [4] -4.4% | [5] -9.4% | [6] 15.6%

O=C(Nc1ccc([N+](=O)[O-])cc1)N(c1ccccc1)c1cc(N2CCOCC2)ccn1
inactive: [1] 40.7% | [2] 16.6% | [3] 9.1% | [4] 13.8% | [5] 5.8% | [6] 34.9%

Brc1nccs1
inactive: [1] -21.9% | [2] -21.4% | [3] -13.2% | [4] -11.1% | [5] -9.05% | [6] -27.1%

O=C(O)c1ccc(O)c(Cl)c1
inactive: [1] 14.2% | [2] 5.8% | [3] -7.85% | [4] -22.2% | [5] 9.25% | [6] 25.4%

O/N=C1/CCCCCC1NO (stereo not drawn)
inactive: [1] -23.8% | [2] -24.1% | [3] -22.7% | [4] 15.4% | [5] -18.1% | [6] -13.1%

CC(N(N=O)c1cccc(Cl)c1)S(=O)(=O)O (stereo not drawn)
inactive: [1] 7.25% | [2] 4.8% | [3] -6.45% | [4] 22.6% | [5] 5.55% | [6] -0.4%

CNC(=O)CCC(NC(=O)OC(C)(C)C)C(=O)NC(Cc1ccc(NC(=O)CCCCC(C)=O)cc1)C(=O)NCC(=O)NC (stereo not drawn)
inactive: [1] -18.3% | [2] 13.9% | [3] -0.25% | [4] 9.8% | [5] 3.75% | [6] -2.1%

CC1(C)CCCCCCC2CC2CCCCCC(C)(C)C1=O (stereo not drawn)
inactive: [1] 1% | [2] -6.15% | [3] -4.8% | [4] 7.8% | [5] -11.5% | [6] 24.1%

CSC(=NCCCCN=C(NS(=O)(=O)c1ccc(Cl)cc1)SC)NS(=O)(=O)c1ccc(Cl)cc1
inactive: [1] -18.1% | [2] -27% | [3] -16.9% | [4] 13.9% | [5] -8.8% | [6] -11.2%

O=C(c1cc([N+](=O)[O-])cc([N+](=O)[O-])c1)N1CCCC1
inactive: [1] -45.8% | [2] -20.7% | [3] -2.75% | [4] -25.1% | [5] 16.4% | [6] 9.2%

O=C1CC2(CCc3ccccc32)C(=O)N1CN1CCN(CCO)CC1 (stereo not drawn)
inactive: [1] 12.6% | [2] -5.8% | [3] 3.9% | [4] 9% | [5] 7.15% | [6] 11.9%

CCC(C)C(CO)N=Cc1ccccc1O.O.[Cu] (stereo not drawn)
active: [2] 82.3% | [3] 74% | [5] 80.2% | [6] 83.3%
inactive: [1] 65.3% | [4] 62%

CCN(CC)N=Nc1ccc(S(N)(=O)=O)cc1
inactive: [1] 8.25% | [2] 12.6% | [3] 16.1% | [4] 38% | [5] -5.1% | [6] 14.6%

COc1ccc(C(C#N)NC23CC4CC(CC(C4)C2)C3)cc1OC (stereo not drawn)
inactive: [1] -11.8% | [2] -19.8% | [3] -25.1% | [4] -15.2% | [5] -56.2% | [6] -19.5%

O=C1CC(O)(c2ccccc2)C(c2ccccc2)=C1c1ccccc1 (stereo not drawn)
inactive: [1] 29.8% | [2] 21.4% | [3] 14.3% | [4] 32.7% | [5] -2.15% | [6] 36.8%

COc1ccccc1-n1c(O)c(N=Nc2ccccc2)c(=O)n(-c2ccc(C)cc2)c1=S
inactive: [1] 38.3% | [2] -8.95% | [3] 66.8% | [4] -10.8% | [5] -2.2% | [6] 12.8%

CC(=O)CC(C)(C)NC(=S)Nc1ccc(O)cc1
active: [1] 99.7% | [2] 99.5% | [3] 99.8% | [4] 98.8% | [5] 99.8% | [6] 99.8%

CCOC(=O)C(CCC(=O)OC)C(=O)OCC
inactive: [1] -2.45% | [2] -1.75% | [3] -32.5% | [4] -28.2% | [5] -5.25% | [6] 1.6%

CC(=O)ON(C(=O)c1ccccc1)c1ccccc1
inactive: [1] -1.7% | [2] 0.95% | [3] 4.3% | [4] -5.15% | [5] 7.05% | [6] 12.1%

Cc1ccccc1NC(=O)NC(Oc1ccccc1)(C(F)(F)F)C(F)(F)F
inactive: [1] -6.95% | [2] -21.8% | [3] -50.9% | [4] 15.6% | [5] -32.8% | [6] -29.1%

Cc1ccc(C(=O)Oc2ccccc2)cc1
inactive: [1] -3.35% | [2] -5.1% | [3] -11.7% | [4] -34.2% | [5] -7.2% | [6] -20%

N#CCN1CCOCC1
inactive: [1] 31.5% | [2] -1.55% | [3] 4.45% | [4] 15.2% | [5] 10.2% | [6] 27.1%

CCN(CC)C(=O)CCC1(C)OCCO1
inactive: [1] -4.8% | [2] -12.1% | [3] -25.3% | [4] 56.4% | [5] -13.9% | [6] 6.45%

CC(N)c1ccc(OCCOc2ccc(C(C)(C)CC(C)(C)C)cc2)cc1 (stereo not drawn)
active: [1] 98.9% | [2] 99% | [4] 97.7% | [5] 98.9% | [6] 99%
inactive: [3] 42.7%

O=C(O)c1ccccc1Sc1ccc([N+](=O)[O-])cn1
inactive: [1] 33.2% | [2] 5.1% | [3] 2.15% | [4] -15.8% | [5] 6.4% | [6] 44.7%

c1ccc(OB(Oc2ccccc2)Oc2ccccc2)cc1
inactive: [1] 12.2% | [2] 6.65% | [3] -7.25% | [4] -39% | [5] 4.2% | [6] -6.7%

CN1C(C)(C)CC(O)(C(O)(c2ccccc2)c2ccccc2)CC1(C)C
inactive: [1] 10.4% | [2] -9.35% | [3] -14.6% | [4] -14% | [5] -11.2% | [6] 3.7%
